Assay [1] can be described thus: inhibitors of TNFa-induced NFkB p65 translocation, primary screen, imaging, HUVEC, MLSMR starter and 10KST1 sets (AID 438;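 active = inhibition above 20% together with a positive visual image hit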;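 also: compound added about 3h40 before a 20 min TNFalpha stimulation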;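 as to inhibition: signal is the nuclear over cytoplasmic p65 intensity ratio per well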). The conditions noted are these: HUVEC TNFa-induced p65 nuclear translocation; cell count: measured here: nuclei count (cytotoxicity indicator), at 2.08 µM; inhibition: at 2 µM, stronger effect = higher value, 0% TNFa-plus-vehicle, 100% no-TNFa wells.
A short description of assay [2]: reduction of polyQ htt aggregates in cells – imaging, exon1htt(103Q)mCFP cells, high-content imaging, primary screen (AID 483;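 active = visual image review flags a hit and inhibition of aggregation exceeds 20%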;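 also: compound exposure lasted 3 days before fixation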;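 as to nuclei count: percent of the per-plate median nuclei count of sample wells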). The note with it: exon1htt(103Q)mCFP cell line, aggregate imaging, at 2 µM; inhibition of aggregation: stronger effect = higher value; nuclei count: measured here: cell count, toxicity.
The nature of assay [3]: endothelial E-selectin expression blockers – imaging, HUVEC, immunofluorescence, MLSMR starter and 10KST1 sets, primary screen (AID 487;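 active = visually confirmed hit in the image check and inhibition above 20%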;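 as to inhibition: signal is fraction of cell area covered by stained E-selectin grains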;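 as to nuclei count: 100% = median nuclei count of all wells on the same plate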). The conditions noted are these: HUVEC TNFalpha-induced E-selectin immunofluorescence imaging, at 2 µM; inhibition: stronger effect = higher value; nuclei count: measured here: cell number, toxicity.
Assay [4] addresses Voltage-gated potassium channel subunit beta-2 (Rattus norvegicus) (UniProt P62483). The assay is described as follows: inhibitors of rat Kvbeta2 reductase activity – biochemical, NADPH fluorescence, primary screen (AID 622;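 active = fluorescence slope higher than the sample average by over 3 SD, cut at about -0.22 in these data, passing the limit was not always enough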;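 also: slope of raw intensity against log time taken from 70 to 1610 s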). The note with it: recombinant KvBeta, 4-cyanobenzaldehyde reduction, at 10 µM, stronger effect = higher value.
For assay [5] the target is unchanged. The assay is described as follows: enhancers of rat Kvbeta2 NADPH turnover – biochemical, NADPH fluorescence, primary screen (AID 623;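 active = NADPH fluorescence slope more negative than the mean of all samples by about 3 SD, 99.7% confidence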;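 also: fluorescence intensity change per second fitted from 20 to 320 s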). The note with it: Recombinant KvBeta, NADPH fluorescence decrease slope, 10 min; at 10 µM; stronger effect = lower value.
For assay [6], the target named is Alpha-2C adrenergic receptor (Homo sapiens) (UniProt P18825). The assay is described as follows: compounds altering alpha2C-coupled GIRK flux – cell-based, HEK293 alpha2C/GIRK1/2, thallium flux, primary screen (AID 624;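 active = fluorescence slope after compound addition differing from the mean of all screened samples at 99.7% confidence, in either direction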;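 also: slope of fluorescence ratio to pre-addition baseline per second over 15 to 24 s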). The conditions noted are these: thallium flux BTC fluorescence, at 10 µM, actives lie on both sides.
A short description of assay [7]: blockers of RIG-like receptor reporter activation – cell-based, Sendai virus stimulus, luciferase, 10K MLSCN set, TLR/RLR signaling modifier project, primary screen (AID 602276).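 Also: firefly luciferase from ISG56 promoter only with Renilla not read in this screen; 0% = Sendai virus plus DMSO and 100% = medium plus DMSO without virus.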 The conditions noted are these: HEK293 RL24 IRF3 luciferase reporter, at 10 µM, stronger effect = higher value. A general note: In a reporter assay the amount or activity of a reporter protein is the signal.

Assay [8] in a line: TLR3 IRF3 reporter activation blockers – cell-based, poly I:C stimulus, luciferase, 10K MLSCN set, primary screen (AID 602277;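 active = inhibition of the reporter signal at or above 50%; inactive = inhibition below 50%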). The conditions noted are these: HEK293-TLR3 RL24 IRF3 luciferase reporter, at 10 µM, stronger effect = higher value.

SMILES strings stand for the structures. Calls of active or inactive are those of the source.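 The calls were made as follows, unless noted: active = inhibition at or above 50% at 10 µM; inactive = inhibition below 50%.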

The term inhibition denotes the drop in the measured response relative to a control, in per cent.

Chain of Voltage-gated potassium channel subunit beta-2 (Rattus norvegicus) (P62483 whole entry, looked up): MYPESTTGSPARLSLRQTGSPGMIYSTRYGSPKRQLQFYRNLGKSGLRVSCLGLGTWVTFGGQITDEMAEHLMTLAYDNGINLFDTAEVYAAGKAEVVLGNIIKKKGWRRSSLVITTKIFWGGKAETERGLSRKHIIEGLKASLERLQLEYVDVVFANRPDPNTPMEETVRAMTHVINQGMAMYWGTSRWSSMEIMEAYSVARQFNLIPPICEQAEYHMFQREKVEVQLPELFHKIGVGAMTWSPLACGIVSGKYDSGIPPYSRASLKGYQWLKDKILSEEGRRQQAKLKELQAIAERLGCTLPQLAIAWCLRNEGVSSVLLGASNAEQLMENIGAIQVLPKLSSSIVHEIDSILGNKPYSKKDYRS
Chain of Alpha-2C adrenergic receptor (Homo sapiens) (P18825 whole entry, looked up): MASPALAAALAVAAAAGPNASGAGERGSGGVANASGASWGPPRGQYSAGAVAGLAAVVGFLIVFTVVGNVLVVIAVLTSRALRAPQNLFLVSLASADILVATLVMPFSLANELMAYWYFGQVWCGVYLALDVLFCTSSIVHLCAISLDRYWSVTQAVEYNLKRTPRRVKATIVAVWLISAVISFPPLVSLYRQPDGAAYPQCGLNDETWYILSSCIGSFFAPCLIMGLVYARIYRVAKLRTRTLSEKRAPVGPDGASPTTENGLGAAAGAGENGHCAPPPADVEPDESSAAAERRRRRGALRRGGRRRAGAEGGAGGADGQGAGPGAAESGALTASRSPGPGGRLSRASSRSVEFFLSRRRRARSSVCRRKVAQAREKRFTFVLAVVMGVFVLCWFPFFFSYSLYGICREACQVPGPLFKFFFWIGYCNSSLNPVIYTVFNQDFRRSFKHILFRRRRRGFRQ

Turning to `Cc1ccc(-c2noc(CN3C(C)CCCC3C)n2)cc1` (stereo not drawn), the cell count in assay [1] is 483. The inhibition in assay [1] was 2.1% (inactive); in assay [3] it was -26.4% (inactive); in assay [7], 2.73% (inactive); in assay [8], 0.396% (inactive). Also, the inhibition of aggregation in assay [2] is -5.2% (inactive). The values for the nuclei count in assay [2] and in assay [3] were 75.4% and 101%, respectively. Moreover, the fluorescence slope in assay [4] is -0.531 (inactive). The NADPH fluorescence slope in assay [5] was -1.6e-05 (inactive). For the same compound, the slope in assay [6] was 0.00754 (inactive).

On to `N#Cc1c(N)nc2c(c1-c1ccncc1)CCCCC2`, for which the cell count in assay [1] came to 658. For the same compound, the inhibition is 3.9% (inactive) in assay [1], 4.5% (inactive) in assay [3], 12.7% (inactive) in assay [7] and 12.3% (inactive) in assay [8]. In assay [2], the inhibition of aggregation is 0% (inactive). Moreover, the nuclei count turned out to be 106% in assay [2] and 103% in assay [3]. Also, in assay [4], the fluorescence slope was -0.577 (inactive). Also, in assay [5], the NADPH fluorescence slope is -5.4e-05 (inactive). In assay [6], the slope is 0.00353 (inactive).

For the compound `CC(C)CN(C(=O)c1ccc(=O)n(C)n1)c1nc2ccccc2s1`, in assay [1], the cell count came out at 369. The inhibition in assay [1] is 4.8% (inactive); in assay [3], -5.9% (inactive); in assay [7], -18.6% (inactive); in assay [8], -44.4% (inactive). Also, the inhibition of aggregation in assay [2] is -17.5% (inactive). The nuclei count in assay [2] amounted to 93.5%; in assay [3] it was 112%. For the same compound, in assay [4], the fluorescence slope is -0.332 (inactive). Moreover, the NADPH fluorescence slope in assay [5] was -7.5e-05 (inactive). For the same compound, the slope in assay [6] was 0.00541 (inactive).

In the case of `CC1Cc2nc(SCC(=O)Nc3ccc4c(c3)OCO4)n(-c3ccc(F)cc3)c(=O)c2S1` (stereo not drawn), in assay [1], the cell count was 680. The inhibition in assay [1] is -23.4% (inactive); in assay [3] it was -32.8% (inactive); in assay [7], -0.186% (inactive); in assay [8], 51.2% (active). In addition, the inhibition of aggregation in assay [2] is -2.5% (inactive). The nuclei count in assay [2] stood at 102%; in assay [3], 107%. The fluorescence slope in assay [4] is -0.401 (inactive). In addition, the NADPH fluorescence slope in assay [5] was -6.4e-05 (inactive). For the same compound, the slope in assay [6] is 0.00514 (inactive).

Regarding `O=C1CC(c2cccs2)CC2=C1C(c1ccccc1)n1ncnc1N2` (stereo not drawn), in assay [1], the cell count came to 577. Further, the inhibition was 3.1% (inactive) in assay [1], -72.5% (inactive) in assay [3], 13.5% (inactive) in assay [7] and 25.2% (inactive) in assay [8]. In addition, the inhibition of aggregation in assay [2] is 4.6% (inactive). The nuclei count was 90.7% in assay [2] and 98.9% in assay [3]. The fluorescence slope in assay [4] was -0.597 (inactive). The NADPH fluorescence slope in assay [5] was 4.2e-06 (inactive). The slope in assay [6] is 0.00446 (inactive).

For the compound `Cc1ccc(NC(=O)CCN2CCc3ccccc3C2)cc1`, in assay [1], the cell count amounted to 820. In addition, the inhibition in assay [1] was -9.6% (inactive); in assay [3], -44.8% (inactive); in assay [7], 5.12% (inactive); in assay [8] it was 24.7% (inactive). The inhibition of aggregation in assay [2] was -13.1% (inactive). The nuclei count was determined as 86.9% in assay [2] and 113% in assay [3]. Besides, in assay [4], the fluorescence slope is -0.463 (inactive). The NADPH fluorescence slope in assay [5] is -0.000317 (inactive). Also, the slope in assay [6] was 0.00467 (inactive).

`COc1ccc(C(C)=O)c(OC(=O)c2ccc(OC)c(OC)c2)c1`: in assay [1], the cell count came out at 372. The inhibition in assay [1] was -0.3% (inactive); in assay [3], -76% (inactive); in assay [7], 13.2% (inactive); in assay [8], 22.8% (inactive). Also, in assay [2], the inhibition of aggregation is 3.6% (inactive). In addition, the nuclei count was 88.8% in assay [2] and 100% in assay [3]. In assay [4], the fluorescence slope was -0.376 (inactive). In addition, the NADPH fluorescence slope in assay [5] was 8.8e-06 (inactive). Besides, the slope in assay [6] is 0.00658 (inactive).

With `CCOC(=O)CSc1nnc2n1C(C)(C)Cc1ccccc1-2`, the cell count in assay [1] stood at 305. For the same compound, the inhibition is -0.9% (inactive) in assay [1], -102% (inactive) in assay [3], -15.4% (inactive) in assay [7] and -27.1% (inactive) in assay [8]. Further, the inhibition of aggregation in assay [2] was 0.5% (inactive). For the same compound, the nuclei count in assay [2] turned out to be 51.3%; in assay [3] it was 117%. Moreover, the fluorescence slope in assay [4] was -0.384 (inactive). The NADPH fluorescence slope in assay [5] was -8.4e-05 (inactive). For the same compound, the slope in assay [6] is 0.00549 (inactive).

For `Cc1ccc(O)c(C(CC(=O)N2CCCC2)c2ccccc2)c1` (stereo not drawn), the cell count in assay [1] was 478. Also, the inhibition was 1.6% (inactive) in assay [1], -33% (inactive) in assay [3], 3.98% (inactive) in assay [7] and 16.5% (inactive) in assay [8]. Moreover, the inhibition of aggregation in assay [2] is 4.1% (inactive). Moreover, the nuclei count in assay [2] amounted to 103%; in assay [3], 114%. The fluorescence slope in assay [4] is -0.35 (inactive). Moreover, the NADPH fluorescence slope in assay [5] is -4.7e-05 (inactive). Moreover, in assay [6], the slope is 0.00552 (inactive).

`CC12CN3CC(C)(CN(C1)C3c1cc(Br)ccc1O)C2=O` (stereo not drawn): the cell count in assay [1] is 305. Further, the inhibition in assay [1] was 0% (inactive); in assay [3], 39% (inactive); in assay [7], 3.76% (inactive); in assay [8], 37.4% (inactive). The inhibition of aggregation in assay [2] is 1.6% (inactive). Further, the nuclei count in assay [2] was determined as 121%; in assay [3], 83.4%. The fluorescence slope in assay [4] is -0.474 (inactive). Further, the NADPH fluorescence slope in assay [5] was -4.6e-06 (inactive). Also, in assay [6], the slope was 0.00402 (inactive).

In the case of `COC(=O)Oc1c(Br)c(=O)oc2ccccc12`, in assay [1], the cell count is 594. In addition, the inhibition in assay [1] was 7.7% (inactive); in assay [3], -49.4% (inactive); in assay [7], -15.5% (inactive); in assay [8], -23.7% (inactive). Besides, the inhibition of aggregation in assay [2] is -8.6% (inactive). Also, the values for the nuclei count in assay [2] and in assay [3] were 99.4% and 110%, respectively. Besides, in assay [4], the fluorescence slope was -0.443 (inactive). For the same compound, the NADPH fluorescence slope in assay [5] was -3.2e-05 (inactive). Besides, the slope in assay [6] was 0.00521 (inactive).

For `COc1ccc(/C(O)=C2/C(=O)C(=O)N(CCCN(C)C)C2c2ccc(Cl)cc2)cc1OC` (stereo not drawn), the cell count in assay [1] is 332. The inhibition in assay [1] was 4.5% (inactive); in assay [3] it was -11.6% (inactive); in assay [7] it was 12.7% (inactive); in assay [8], 10.6% (inactive). Also, in assay [2], the inhibition of aggregation was -28.5% (inactive). In addition, the nuclei count in assay [2] was found to be 122%; in assay [3], 112%. The fluorescence slope in assay [4] was -0.527 (inactive). The NADPH fluorescence slope in assay [5] is -3.6e-05 (inactive). In addition, the slope in assay [6] was 0.00513 (inactive).

Consider `COc1cccc(OC)c1OCCNCCO`, for which the cell count in assay [1] was 632. Besides, the inhibition in assay [1] was -3.4% (inactive); in assay [3] it was 8.1% (inactive); in assay [7], 13.1% (inactive); in assay [8], 20.6% (inactive). The inhibition of aggregation in assay [2] was 7.9% (inactive). For the same compound, the nuclei count was determined as 118% in assay [2] and 90.6% in assay [3]. Further, in assay [4], the fluorescence slope is -0.436 (inactive). Also, the NADPH fluorescence slope in assay [5] was 3.2e-05 (inactive). In addition, the slope in assay [6] is 0.00544 (inactive).

Values taken from PubChem BioAssay.
